Article PMC5540273 (PLoS ONE, 2017)

Tests used:
Conditions in all cases: concentration: 1 μM, replicates: in singlicate; n = 1
PRKX = system: PRKX
PRP4 = system: PRP4
PYK2 = system: T1, PYK2
T1 construct: gene PTK2B

QSK = system: QSK
RAF1 = system: RAF1
RET = system: RET
RIOK1 = system: RIOK1
RIOK2 = system: RIOK2
RIOK3 = system: RIOK3
RIPK1 = system: RIPK1
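Also: KINOMEscan kinase panel screen.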

COC(=O)c1c(-c2ccccc2)c2cc(Br)ccc2c(=O)n1Cc1ccc(S(C)(=O)=O)cc1
%Inh (PRKX): 28% | %Inh (PRP4): 0% | %Inh (PYK2): 6% | %Inh (QSK): 0% | %Inh (RAF1): 27% | %Inh (RET): 16% | %Inh (RIOK1): 0% | %Inh (RIOK2): 19% | %Inh (RIOK3): 0% | %Inh (RIPK1): 0%

COc1cc(OC)cc(-c2cc3cnc(N)nc3nc2NC(=O)NC(C)(C)C)c1
%Inh (PRKX): 5% | %Inh (PRP4): 0% | %Inh (PYK2): 4% | %Inh (QSK): 0% | %Inh (RAF1): 0% | %Inh (RET): 32% | %Inh (RIOK1): 8% | %Inh (RIOK2): 0% | %Inh (RIOK3): 45% | %Inh (RIPK1): 0%

CN(C)c1cc(-c2ccc3c(N)n[nH]c3c2)nc(N)n1 [GSK2219329]
%Inh (PRKX): 18% | %Inh (PRP4): 6% | %Inh (PYK2): 0% | %Inh (QSK): 5% | %Inh (RAF1): 0% | %Inh (RET): 0% | %Inh (RIOK1): 48% | %Inh (RIOK2): 0% | %Inh (RIOK3): 38% | %Inh (RIPK1): 0%

COC(=O)c1c(-c2ccccc2)c2cc(Br)ccc2c(=O)n1Cc1ccc(NC(=O)CCC(=O)O)cc1
%Inh (PRKX): 10% | %Inh (PRP4): 0% | %Inh (PYK2): 16% | %Inh (QSK): 0% | %Inh (RAF1): 14% | %Inh (RET): 5% | %Inh (RIOK1): 0% | %Inh (RIOK2): 0% | %Inh (RIOK3): 0% | %Inh (RIPK1): 0%

CCc1nc(-c2cccc(C)c2)c(-c2ccncc2)s1
%Inh (PRKX): 0% | %Inh (PRP4): 26% | %Inh (PYK2): 0% | %Inh (QSK): 0% | %Inh (RAF1): 22% | %Inh (RET): 0% | %Inh (RIOK1): 12% | %Inh (RIOK2): 8% | %Inh (RIOK3): 12% | %Inh (RIPK1): 0%

CN1C(=O)C(Nc2ccccc2)=C(c2ccccc2)C1=O [SB-300079]
%Inh (PRKX): 0% | %Inh (PRP4): 2% | %Inh (PYK2): 6% | %Inh (QSK): 0% | %Inh (RAF1): 44% | %Inh (RET): 0% | %Inh (RIOK1): 13% | %Inh (RIOK2): 0% | %Inh (RIOK3): 0% | %Inh (RIPK1): 0%

Cc1cc(Nc2nc(-c3cccc(C)n3)nc3ccccc23)ccn1 [GW872411]
%Inh (PRKX): 0% | %Inh (PRP4): 0% | %Inh (PYK2): 14% | %Inh (QSK): 0% | %Inh (RAF1): 0% | %Inh (RET): 0% | %Inh (RIOK1): 0% | %Inh (RIOK2): 0% | %Inh (RIOK3): 0% | %Inh (RIPK1): 0%

Nc1ncnc2c1ncn2-c1ccc(Cl)cc1 [AH2635]
%Inh (PRKX): 0% | %Inh (PRP4): 36% | %Inh (PYK2): 21% | %Inh (QSK): 0% | %Inh (RAF1): 1% | %Inh (RET): 9% | %Inh (RIOK1): 51% | %Inh (RIOK2): 0% | %Inh (RIOK3): 35% | %Inh (RIPK1): 17%

Cc1ccc(-c2ccc3c(ccc4sc5c(c43)NC[C@@H](C)N=C5N(C)C)n2)cn1
%Inh (PRKX): 0% | %Inh (PRP4): 0% | %Inh (PYK2): 0% | %Inh (QSK): 0% | %Inh (RAF1): 0% | %Inh (RET): 0% | %Inh (RIOK1): 0% | %Inh (RIOK2): 0% | %Inh (RIOK3): 0% | %Inh (RIPK1): 0%

CCC(=O)c1c(-c2ccccc2)c2cc(Cl)ccc2c(=O)n1Cc1cc(S(C)(=O)=O)n(CC(N)=O)n1
%Inh (PRKX): 0% | %Inh (PRP4): 38% | %Inh (PYK2): 0% | %Inh (QSK): 0% | %Inh (RAF1): 11% | %Inh (RET): 1% | %Inh (RIOK1): 1% | %Inh (RIOK2): 0% | %Inh (RIOK3): 0% | %Inh (RIPK1): 0%

CCn1c(-c2nonc2N)nc2ccccc21 [SB-693162/GW549034]
%Inh (PRKX): 24% | %Inh (PRP4): 0% | %Inh (PYK2): 0% | %Inh (QSK): 0% | %Inh (RAF1): 0% | %Inh (RET): 22% | %Inh (RIOK1): 0% | %Inh (RIOK2): 14% | %Inh (RIOK3): 0% | %Inh (RIPK1): 0%

Nc1ncnc2c1ncn2-c1cccc(F)c1 [SKF-97560]
%Inh (PRKX): 0% | %Inh (PRP4): 0% | %Inh (PYK2): 6% | %Inh (QSK): 13% | %Inh (RAF1): 14% | %Inh (RET): 1% | %Inh (RIOK1): 38% | %Inh (RIOK2): 19% | %Inh (RIOK3): 49% | %Inh (RIPK1): 22%

Nc1ncnc2c1ncn2-c1cccc2ccccc12 [SKF-97184]
%Inh (PRKX): 0% | %Inh (PRP4): 0% | %Inh (PYK2): 4% | %Inh (QSK): 6% | %Inh (RAF1): 0% | %Inh (RET): 0% | %Inh (RIOK1): 7% | %Inh (RIOK2): 0% | %Inh (RIOK3): 5% | %Inh (RIPK1): 0%

Cc1nc(N(C)[C@H]2CN(C(=O)CC#N)CC[C@H]2C)c2cc[nH]c2n1
%Inh (PRKX): 4% | %Inh (PRP4): 0% | %Inh (PYK2): 0% | %Inh (QSK): 0% | %Inh (RAF1): 0% | %Inh (RET): 5% | %Inh (RIOK1): 0% | %Inh (RIOK2): 2% | %Inh (RIOK3): 8% | %Inh (RIPK1): 11%

CCC(=O)c1c(-c2ccccc2)c2cc(Cl)ccc2c(=O)n1Cc1cc(C(=O)NC2CC2)n(C)n1
%Inh (PRKX): 0% | %Inh (PRP4): 0% | %Inh (PYK2): 0% | %Inh (QSK): 0% | %Inh (RAF1): 40% | %Inh (RET): 0% | %Inh (RIOK1): 0% | %Inh (RIOK2): 17% | %Inh (RIOK3): 10% | %Inh (RIPK1): 0%

COc1ccc(-c2cc3c(C)nc(N)nc3n([C@H]3CC[C@H](OCCO)CC3)c2=O)cn1
%Inh (PRKX): 12% | %Inh (PRP4): 0% | %Inh (PYK2): 0% | %Inh (QSK): 0% | %Inh (RAF1): 0% | %Inh (RET): 0% | %Inh (RIOK1): 0% | %Inh (RIOK2): 0% | %Inh (RIOK3): 0% | %Inh (RIPK1): 0%
